Compound activity: PubChem BioAssay, National Center for Advancing Translational Sciences (NCATS)
Most compounds without a hit are left out; they make up all but 8.8% or so of the library.
HT1080NT lethal: kills 2HG-producing HT-1080-NT fibrosarcoma cells; actives 1.6% (n = 360,000); Potency, µM (series often up to 46.1 µM), inactives show at the top dose activity, negative = less viability, usual class: cytotoxic; HT-1080-NT fibrosarcoma viability, CellTiter-Glo ATP luminescence, 48 h;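 also: NT is the 2HG producing partner of a matched IDH1 knockdown line; potency is read from the fitted curve at half-maximal effect; 0% = DMSO-treated cells and -100% = media-only wells without cells; nearly all actives have a fitted effect of over 55% in size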
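Luminescent CellTiter-Glo readout after 48 hours of compound exposure at 37 degrees C defined viability of HT-1080-NT cells. Activity was normalized to DMSO wells and cell-free media wells; concentration-response curves were fitted and assigned curve classes.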
IL-1B inflam inh: inflammasome signaling inhibition, IL-1 beta readout; activity change, % at 57.5 µM; THP-1 LPS/ATP IL-1B secretion, AlphaLISA, 16 h; stronger effect = lower value; actives 4.7% (n = 360,000); in the data active = activity change below about -50%; inconclusive = mostly about -30% to -49%
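Secreted IL-1B measured by AlphaLISA bead assay after 16 h compound exposure of THP-1 cells; compounds (final up to 57.5 uM) added 1 h before LPS (250 ng/mL) and ATP (1.25 mM) stimulation; lower signal means less secretion.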
HT1080 IDH1KD tx: toxicity to HT-1080 IDH1 knockdown cells (counter line). actives 2% (n = 360,000). HT-1080 IDH1 knockdown viability, ATP luminescence, 48 h. AID 686971. Potency, µM (highest dose often 46.1 µM), for inactives: at the top dose activity, negative = toxicity, hits mostly cytotoxic;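 also: potency is read from the fitted curve at half-maximal effect; 0% = DMSO wells and -100% = cell-free medium wells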
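HT-1080-IDH1KD cells (IDH1 knocked down), 750/well in RPMI with 5% FBS, treated with compound 48 h at 37 degrees C. Viability by CellTiter-Glo luminescence, normalised to DMSO and no-cell wells; concentration-response curves classed.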
KB-V1 MDR tox: kills drug-selected multidrug resistant KB-V1 cells | KB-V1 MDR cells viability, CellTiter-Glo, 72 h | Potency, µM (doses to about 46.1 µM), actives largely listed as cytotoxic | actives 3.4% (n = 400,000); also: potency is read from the fitted curve at half-maximal effect; nearly all actives have a fitted effect of over 60% in size
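KB-V1, DMEM (no phenol red) + 10% FBS; cpd pin-transferred, titration series; 72 h, 37 degrees C; CellTiter-Glo, luminescence. Data normalized, curve-fit.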
KB-3-1 tox: kills parental KB-3-1 adenocarcinoma cells. Potency, µM (series often up to 46.1 µM), actives largely listed as cytotoxic. KB-3-1 viability, CellTiter-Glo ATP luminescence, 72 h. actives 1.4% (n = 400,000); also: potency is read from the fitted curve at half-maximal effect; nearly all actives have a fitted effect of over 60% in size
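Viability of parental KB-3-1 cells, measured by CellTiter-Glo luminescence, followed a 72 h incubation at 37 °C with pinned compounds in phenol-red-free DMEM containing 10% FBS.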
* hit, by the source's call. Unless noted, calls follow the shape of the dose curve; as a rule, active = well fitted curve in the direction sought with a large enough effect; inconclusive = small, poorly fitted or top-dose-only effect, or another doubt; inactive = no such curve, though single readings can be large; an effect the other way counts as inactive or inconclusive. Unless noted, % is scaled to controls: 0 for no effect and ±100 for the full control effect.

Results for CCCOc1cccc(C(=O)Nc2ccc(-c3cc4ccccc4oc3=O)c(C)c2)c1 ?
KB-V1 MDR tox: inconclusive; KB-3-1 tox: inactive

What do the screens show for `O=C1c2cccc(OCC(=O)N3CCCc4ccccc43)c2CCN1Cc1cccnc1`?
HT1080NT lethal: -7%; IL-1B inflam inh: -7; HT1080 IDH1KD tx: -11%; KB-V1 MDR tox: 3.7µM*; KB-3-1 tox: inconclusive

How did S=C(NCCN1CCOCC1)Nc1ccccc1Cl do in these assays?
HT1080NT lethal: -1%; IL-1B inflam inh: inactive; HT1080 IDH1KD tx: 0%; KB-V1 MDR tox: inactive; KB-3-1 tox: inactive

How did O=C(c1ccccc1-c1ccccc1)N1CCN(c2ccccn2)CC1 do in these assays?
HT1080NT lethal: 5.8µM*; IL-1B inflam inh: 0; HT1080 IDH1KD tx: 6.5µM*; KB-V1 MDR tox: 2.6µM*; KB-3-1 tox: 2.6µM*

Results for Cc1cc(C)nc(/N=C(\N)Nc2cc([N+](=O)[O-])ccc2C)n1 ?
HT1080NT lethal: 9%; HT1080 IDH1KD tx: 12%; KB-V1 MDR tox: inactive; KB-3-1 tox: inactive

What do the screens show for `O=C(NC1CCCCC1)c1ccccc1NC(=O)C1CC1`?
HT1080NT lethal: 3%; IL-1B inflam inh: 7; HT1080 IDH1KD tx: 4%; KB-V1 MDR tox: 16µM*; KB-3-1 tox: inactive

How did CC1=CC(C)C(/C=N/N=C(N)N)C(C)C1 (stereo not given) do in these assays?
HT1080NT lethal: inconclusive; IL-1B inflam inh: -66*; HT1080 IDH1KD tx: 16µM*; KB-V1 MDR tox: inactive; KB-3-1 tox: inconclusive

Results for OCCN1CCN(c2ncnc3sc(-c4ccccc4)cc23)CC1 ?
HT1080NT lethal: 18µM*; IL-1B inflam inh: -93*; HT1080 IDH1KD tx: inconclusive; KB-V1 MDR tox: inactive; KB-3-1 tox: inactive

Results for Cc1cc(C(=O)c2ccc(Cl)cc2)c(NC(=O)CCl)s1 ?
HT1080NT lethal: inconclusive; IL-1B inflam inh: -117*; HT1080 IDH1KD tx: inconclusive; KB-V1 MDR tox: inconclusive; KB-3-1 tox: inconclusive

How did COc1ccc(Nc2c3ccccc3nc3ccccc23)cc1 do in these assays?
HT1080NT lethal: 9.2µM*; IL-1B inflam inh: -98*; HT1080 IDH1KD tx: 12µM*; KB-V1 MDR tox: inconclusive; KB-3-1 tox: 6.5µM*

How did COc1ccc(CCN2CCCn3c2nc2c3c(=O)[nH]c(=O)n2C)cc1OC do in these assays?
HT1080NT lethal: inconclusive; IL-1B inflam inh: 54; HT1080 IDH1KD tx: 18µM*; KB-V1 MDR tox: inactive; KB-3-1 tox: inconclusive

How did COCCN1C[C@@H](CO)O[C@@H](n2cnc3c(N4CCN(CCO)CC4)ncnc32)C1 do in these assays?
HT1080NT lethal: inconclusive; IL-1B inflam inh: 10; HT1080 IDH1KD tx: 3%; KB-V1 MDR tox: inactive; KB-3-1 tox: inactive

What do the screens show for `OCCN1CCN(C(c2ccccc2Cl)c2sc3nc(-c4ccco4)nn3c2O)CC1` (stereo not given)?
KB-V1 MDR tox: inactive; KB-3-1 tox: inactive

Results for O=C(CN1CCN(Cc2ccccc2)CC1)Nc1ccc2c(c1)CCC2 ?
HT1080NT lethal: -5%; IL-1B inflam inh: -86*; HT1080 IDH1KD tx: -17%; KB-V1 MDR tox: inconclusive; KB-3-1 tox: inconclusive

Results for COc1ccc(-c2cc(C(F)(F)F)n3nc(-c4ccc(Cl)cc4)cc3n2)cc1OC ?
KB-V1 MDR tox: inactive; KB-3-1 tox: inactive

Results for CCCCNC(=O)c1[nH]c(=O)cnc1-c1ccccc1 ?
HT1080NT lethal: inconclusive; IL-1B inflam inh: 20; HT1080 IDH1KD tx: 14%; KB-V1 MDR tox: inactive; KB-3-1 tox: inactive

How did c1ccc(-c2nc(SCC3CCCCO3)n[nH]2)cc1 (stereo not given) do in these assays?
KB-V1 MDR tox: inactive; KB-3-1 tox: inconclusive

Results for O=C(c1ccc(Cl)cc1)N1CCC(O)(CSc2ccc(Cl)cc2)CC1 ?
HT1080NT lethal: -21%; IL-1B inflam inh: -14; HT1080 IDH1KD tx: -16%; KB-V1 MDR tox: inactive; KB-3-1 tox: 0.0007µM*
